The list is not random: actives were taken first. Their share in the collection is about 4.8%.
hgDAF12 agonist = agonists of H. glycines DAF-12 nuclear receptor; HEK293 GAL4-hgDAF12 UAS-luciferase reporter, agonist luminescence; normalized to butyrate control; activation, % at 6.8 µM; hit rate 1.8% among 370,000; AID 687014;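 active means activation above a cutoff set at the mean of all screened compounds plus 3 SD, cut at about 10% in these data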
ssDAF-12 act = activates DAF-12 receptor from parasite S. stercoralis; HEK293 ssDAF-12/GRIP1 lit1-tk-luc reporter, luminescence; % of 3 µM dafachronic acid response; hit rate 1% among 370,000; activation, % at 6.8 µM; AID 652126;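 active means activation above the mean over all tested compounds plus 3 SD, cut at about 0.9% in these data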
DAX1 inh-1 = inhibitors of human orphan nuclear receptor DAX1 (NR0B1). inhibition, % at 6.75 µM. hit rate 0.99% among 340,000. HEK293 Gal4-DAX1 luciferase reporter, luminescence. P51843;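 active means inhibition above the mean over all tested compounds plus 3 SD, cut at about 4.2% in these data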;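 further: inhibition shows as a rise in luminescence from relieved DAX1 repression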
SMARCA2 act = activators of SMARCA2 function; activation, % at 9.1 µM; MG213 cells, MMTV-luciferase reporter, dexamethasone, overnight; AID 652017; hit rate 1% among 370,000; in the data active means activation above about 7.8%
hcDAF-12 act = activators of H. contortus DAF-12 nuclear receptor. hit rate 1.4% among 370,000. HEK293 hcDAF-12 lit1-tk-luc reporter, luminescence; 0% DMSO, 100% Δ7-dafachronic acid. activation, % at 6.8 µM;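 active means activation above the mean of all tested compounds plus 3 SD, cut at about 5.5% in these data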
DAX1 inh-2 = inhibitors of DAX1 repression of SF-1 activated StAR promoter. HEK293T StAR-luciferase reporter, SF-1/DAX-1 repression relief. inhibition, % at 6.8 µM. hit rate 1.1% among 370,000. AID 652010;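 active means inhibition above the mean over all tested compounds plus 3 SD, cut at about 3.6% in these data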;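 further: higher inhibition means more luminescence from relief of DAX-1 repression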
hgDAF12 ag = hgDAF-12 agonism, confirmation assay; HEK293 GAL4-hgDAF12 luciferase reporter, agonist mode; percent of butyrate response; AID 743050; activation, % at 6.8 µM; hit rate 80% among 3,300; shares compounds with hgDAF12 agonist;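 active means mean activation over triplicate wells above the hit cutoff derived from the earlier primary screen, cut at about 11% in these data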
LXR ag 2 = counter-screen for DAF-12 agonists: agonists of human LXR-beta | shares compounds with hgDAF12 agonist | HEK293 Gal4-LXR luciferase reporter, 24 h | activation, % at 6.8 µM | 3,300 tested, under 10 active;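 active means mean activation of the triplicate above a set limit carried over from the primary screen, none filed active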
Target sequence (P55055 whole entry, looked up, the tested form may be a part): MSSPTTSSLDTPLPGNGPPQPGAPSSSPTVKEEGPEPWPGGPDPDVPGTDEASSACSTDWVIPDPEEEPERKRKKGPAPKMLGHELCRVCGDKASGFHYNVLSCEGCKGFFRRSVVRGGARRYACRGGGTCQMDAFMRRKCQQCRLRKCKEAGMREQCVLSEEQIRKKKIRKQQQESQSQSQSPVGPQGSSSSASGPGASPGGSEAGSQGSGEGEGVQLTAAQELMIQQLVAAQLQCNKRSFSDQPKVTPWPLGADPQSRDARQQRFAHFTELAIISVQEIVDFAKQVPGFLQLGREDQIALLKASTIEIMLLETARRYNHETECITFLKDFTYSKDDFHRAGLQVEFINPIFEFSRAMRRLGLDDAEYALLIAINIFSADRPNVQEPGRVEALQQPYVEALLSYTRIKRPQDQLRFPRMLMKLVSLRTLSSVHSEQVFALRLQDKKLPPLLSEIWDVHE
Of the large screens only hits and unclear results are named; the others gave an inactive call (follow-up assays come after a bar, where shown).

CCc1cc2cc(C(=O)Nc3ccc(F)cc3)sc2s1	none
Cc1cccc(NC(=O)c2ccc3c(c2)OCCO3)c1	hgDAF12 agonist 17 | hgDAF12 ag 18 | LXR ag 2 inactive
O=C(O)c1ccc(N=NN2CCCCC2)cc1	hgDAF12 agonist 14 (no result: DAX1 inh-1) | hgDAF12 ag 12 | LXR ag 2 inactive
COc1cccc(C2NC(=O)c3ccccc3O2)c1OC (stereo not given)	none
Nc1[nH][nH]c(=O)c1N=Nc1ccccc1	none
O=C(NNC1=C(C(=O)C(F)(F)F)CCC1)c1cccc(O)c1	hgDAF12 agonist 13, DAX1 inh-2 4.3 | hgDAF12 ag inactive | LXR ag 2 inactive
COc1ccc(N2CCN(C(=O)CSc3nnc(-c4cccnc4)n3-c3ccccc3)CC2)cc1	none
Cc1nc2cc(NC(=O)Nc3cccc4ccccc34)ccc2n1C	hgDAF12 agonist 17.8 | hgDAF12 ag 12.3 | LXR ag 2 inactive
CCCn1cnc2cc(NC(=O)c3cccs3)ccc21	hgDAF12 agonist 13 | hgDAF12 ag inactive | LXR ag 2 inactive
Cc1ccc(Cc2c(-c3ccc(F)cc3)nc3ccc(Cl)cn23)cc1	none
O=c1sc2ccccc2n1CCOc1ccccc1	hgDAF12 agonist 15, hcDAF-12 act 5.6 | hgDAF12 ag 12 | LXR ag 2 inactive
COCCn1c(SCC(=O)Nc2ccc(F)cc2F)nc2c([nH]c3ccccc32)c1=O	none
COc1cc(Cl)ccc1OCc1cc(C(=O)N2CCN(C)C(=O)[C@@H]2C)no1	hgDAF12 agonist 14, hcDAF-12 act 5.8 | hgDAF12 ag 13 | LXR ag 2 inactive
CC1CCN(C(=O)CCc2nnc(-c3ccccc3)o2)CC1	hgDAF12 agonist 14 | hgDAF12 ag 11 | LXR ag 2 inactive
Cc1cccc2c1-c1sc(C(=O)Nc3nccs3)cc1CO2	hgDAF12 agonist 19.3 | hgDAF12 ag 14.4 | LXR ag 2 inactive
COc1ccc(OC)c(NC(=O)COC(=O)/C=C/c2ccco2)c1	none
CC1=C(C(=O)Nc2ccccn2)C(c2ccc(Br)cc2)NC(=S)N1 (stereo not given)	hgDAF12 agonist 17, hcDAF-12 act 5.7 | hgDAF12 ag inactive | LXR ag 2 inactive
CC1CCc2c(C(=O)Nc3ccccn3)csc2C1 (stereo not given)	hgDAF12 agonist 17 | hgDAF12 ag 12 | LXR ag 2 inactive
Cc1nc2sc(-c3ccccc3)nn2c(=O)c1Br	hgDAF12 agonist 16.5 | hgDAF12 ag 17.1 | LXR ag 2 inactive
Cc1cccc(NC(=O)c2sc3nc(N)c(C#N)cc3c2N)c1	hgDAF12 agonist 20.6 | hgDAF12 ag inactive | LXR ag 2 inactive
CN(C)c1c2ccccc2nc2c(F)c(F)c(F)c(F)c12	none (no result: hgDAF12 agonist, ssDAF-12 act, SMARCA2 act, hcDAF-12 act, DAX1 inh-2)
Cc1ccc(-c2nc(CCNC(=O)c3ccco3)cs2)cc1	none
Cc1ccc(N=Nc2c(N)nn(-c3ccccc3)c2N)cc1	hgDAF12 agonist 20, ssDAF-12 act 0.9 | hgDAF12 ag 25 | LXR ag 2 inactive
O=C(NC(=S)Nc1ccccc1)c1cccs1	hgDAF12 agonist 15, DAX1 inh-1 4.5 | hgDAF12 ag 17 | LXR ag 2 inactive
CC(=O)/C=C(\C)Nc1ccc(-c2cnc(-c3ccccc3)o2)cc1	hgDAF12 agonist 18, hcDAF-12 act 6.2, DAX1 inh-2 4.0 | hgDAF12 ag 13 | LXR ag 2 inactive
O=C(Nc1ncc(Cc2ccc(SC(F)F)cc2)s1)c1ccccc1	none
CCOC(=O)c1c(C)[nH]c(C(=O)CSc2ccccc2)c1C	hgDAF12 agonist 18, hcDAF-12 act 5.6 | hgDAF12 ag 14 | LXR ag 2 inactive
Cc1csc(SCC(=O)N(C)CC(=O)Nc2ccc(F)cc2)n1	none (no result: hgDAF12 agonist, ssDAF-12 act, SMARCA2 act, hcDAF-12 act, DAX1 inh-2)
CCCNC(=O)C(=O)NCCC1=CCCCC1	none
COc1ccccc1N(CC(=O)Nc1c(C)n(C)n(-c2ccccc2)c1=O)S(=O)(=O)c1ccc(C)cc1	none
CCC(C)NC(=O)CN(c1cc(C)ccc1OC)S(C)(=O)=O (stereo not given)	none
Cc1cccc(/C=C/c2nc3ccccc3c(=O)[nH]2)c1	hgDAF12 agonist 18.4, DAX1 inh-2 3.7 | hgDAF12 ag 21.0 | LXR ag 2 inactive
Cc1ccccc1C(=O)Nc1ccc(Br)cn1	hgDAF12 agonist 14 | hgDAF12 ag 16 | LXR ag 2 inactive
CC(C)(C)C(=O)NC(=S)Nc1cccc(C(=O)O)c1	hgDAF12 agonist 14.2, DAX1 inh-2 4.3 | hgDAF12 ag 13.2 | LXR ag 2 inactive
Cc1ccc2nc(-c3ccc4c(c3)NC(=O)CO4)cn2c1	hgDAF12 agonist 14, DAX1 inh-2 4.5 | hgDAF12 ag 14 | LXR ag 2 inactive
Cc1ccc(S(=O)(=O)NC2c3cccc4cccc(c34)C2Sc2nncn2C)cc1 (stereo not given)	none
Cc1nn2c(nc1=O)SCC(c1ccccc1)=N2	none
N/C(=N\N=C\c1ccc(O)c(O)c1)c1nonc1N	hgDAF12 agonist 15.3 | hgDAF12 ag inactive | LXR ag 2 inactive
COC(=O)c1ccc(S(=O)(=O)N2CCOCC2)o1	none
Cc1ccc(NC(=O)c2noc3c2CCC3)cc1C	hgDAF12 agonist 18.8, DAX1 inh-2 4.2 | hgDAF12 ag 19.1 | LXR ag 2 inactive
COc1ccc(/C=C\C(=O)c2c(O)ccc3c(C)cc(=O)oc23)cc1OC	none
NS(=O)(=O)c1ccc(CCNc2ccc(C(F)(F)F)cn2)cc1	none
CC(Sc1ccc2c(c1)OCCO2)C(=O)Nc1ccc2c(c1)OCO2 (stereo not given)	none
Cc1ncc(CO)c(CNc2ccc(-c3nc4ccccc4[nH]3)cc2)c1O	hgDAF12 agonist 16 | hgDAF12 ag 13 | LXR ag 2 inactive
COc1cccc(N2CCN(C(=O)c3ccc4nc(N5CCCCC5)sc4c3)CC2)c1	hgDAF12 agonist 21, DAX1 inh-1 5.5 | hgDAF12 ag inactive | LXR ag 2 inactive
CSCCC(NC(=O)c1ccccc1)C(=O)NCc1ccc(S(N)(=O)=O)cc1 (stereo not given)	none
CC[C@@]1(C(=O)OC)N[C@H](CN(C)C(=O)Nc2ccc(OC)cc2)[C@@H]2C(=O)N(Cc3ccccc3)C(=O)[C@@H]21	hgDAF12 agonist 14 | hgDAF12 ag inactive | LXR ag 2 inactive
CCCN(C)C[C@@H]1OCCCC[C@@H](C)Oc2ccc(NS(=O)(=O)c3ccc(OC)cc3)cc2C(=O)N([C@H](C)CO)C[C@@H]1C	none (no result: DAX1 inh-1)
CC(/C=C/c1ccccc1F)=N\NC(=O)c1ccccc1	hgDAF12 agonist 14 | hgDAF12 ag inactive | LXR ag 2 inactive
C/C(=N\Nc1ccc([N+](=O)[O-])cc1)c1ccco1	hgDAF12 agonist 15, DAX1 inh-1 4.8 | hgDAF12 ag 15 | LXR ag 2 inactive
